Source: the supplement of paper PMC12494721
Where a name gives a salt, the structure may show the parent alone. Unmarked numbers belong to inactive results.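 Rule for the calls: for the amine columns active = adjusted P below 0.05 in both replicates with a change the same way and a mean fold change under 0.8 or over 1.25; inactive = the rest.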

What follows are compounds tested on Clostridium sporogenes DSM 1664 (assay: fold change of Tryptamine concentration vs plate DMSO controls (fold change (ratio)); higher = more amine produced, active = hit call of the paper (significant change in both replicates, either direction)). Conditions: incubation time: 27 h, anaerobic, 37 °C.
Procedure, shortened: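 Amine values are fold changes relative to DMSO-only wells on the same plate. They derive from 27 h, 37 °C anaerobic mGAM cultures of four gut bacterial strains in 80 µL wells, dosed at 20 µM final, or 50 µM final for sweeteners. Extraction of the whole culture, LC–triple-quadrupole MS in dynamic MRM mode, external calibration curves and within-batch drift correction were used, with 2 biological replicates averaged.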

Going from CC(=O)S[C@@H]1CC2=CC(=O)CC[C@]2(C)[C@H]2CC[C@@]3(C)[C@@H](CC[C@@]34CCC(=O)O4)[C@H]12 [Spironolactone] (20 µM) to C[C@]12CC[C@H]3[C@@H](CCC4=CC(=O)CC[C@@]43C)[C@@H]1CC[C@@H]2C(=O)CO [Deoxycorticosterone] (20 µM), the “fold change of Tryptamine concentration” value falls from 1.03 to 0.963.

Compared with COC(=O)C1=C(C)NC(C)=C(C(=O)OCCN2CCN(C(c3ccccc3)c3ccccc3)CC2)C1c1cccc([N+](=O)[O-])c1 (centres undefined) [Manidipine Dihydrochloride] (20 µM), CC(=O)CC(c1ccc([N+](=O)[O-])cc1)c1c(O)c2ccccc2oc1=O (centres undefined) [Acenocoumarol] (20 µM) is higher in “fold change of Tryptamine concentration” value: 0.799 for the first, 0.94 for the second.

Going from CC(=O)NS(=O)(=O)c1ccc(NC(=O)c2ccccc2C(=O)O)cc1 [Phthalylsulfacetamide] (20 µM) to Cc1cc(C)nc(NS(=O)(=O)c2ccc(N)cc2)n1 [Sulfamethazine sodium salt] (20 µM), the “fold change of Tryptamine concentration” value rises from 1.05 to 1.06.

Going from CN(C/C=C/C#CC(C)(C)C)Cc1cccc2ccccc12 [Terbinafine] (20 µM) to CCN(CCCc1ccccc1)CCCc1ccccc1 [Alverine citrate salt] (20 µM), the “fold change of Tryptamine concentration” value rises from 1.01 to 1.03.

First: Nc1nc2[nH]cnc2c(=S)[nH]1 [Tioguanine] (20 µM)
Second: CCCOc1ccc2[nH]c(NC(=O)OC)nc2c1 [Oxibendazol] (20 µM)
The “fold change of Tryptamine concentration” value of the first is higher: 1.03 for the first, 0.982 for the second.

Going from CC(=O)OCC(=O)[C@@]12N=C(C)O[C@@H]1C[C@H]1[C@@H]3CCC4=CC(=O)C=C[C@]4(C)[C@H]3[C@@H](O)C[C@@]12C [Deflazacort] (20 µM) to CO[C@@H]1[C@@H](OC(N)=O)[C@@H](O)[C@H](Oc2ccc3c(O)c(NC(=O)c4ccc(O)c(CC=C(C)C)c4)c(=O)oc3c2C)OC1(C)C [Novobiocin sodium salt] (20 µM), the “fold change of Tryptamine concentration” value falls from 1.02 to 0.754.

First: CCCCOCCOCCOCc1cc2c(cc1CCC)OCO2 [Piperonyl butoxide] (20 µM)
Second: CCN(CC)CCNC(=O)c1cc(Cl)c(N)cc1OC [Metoclopramide monohydrochloride] (20 µM)
The “fold change of Tryptamine concentration” value of the first is higher: 1.04 for the first, 0.988 for the second.

Compared with O=C(Cn1ccnc1[N+](=O)[O-])NCCO [Etanidazole] (20 µM), C=C(CC)C(=O)c1ccc(OCC(=O)O)c(Cl)c1Cl [Ethacrynic acid] (20 µM) is higher in “fold change of Tryptamine concentration” value: 0.98 for the first, 1.01 for the second.

Compared with CCN(CC)CCNC(C(=O)OCCC(C)C)c1ccccc1 (centres undefined) [Camylofine chlorhydrate] (20 µM), C[C@H](N[C@@H](CCc1ccccc1)C(=O)O)C(=O)N1CCC[C@H]1C(=O)O [Enalaprilat dihydrate] (20 µM) is higher in “fold change of Tryptamine concentration” value: 0.953 for the first, 0.967 for the second.

Compared with C/C(O)=C(\C#N)C(=O)Nc1ccc(C(F)(F)F)cc1 [Teriflunomide] (20 µM), Cc1cn(-c2cc(NC(=O)c3ccc(C)c(Nc4nccc(-c5cccnc5)n4)c3)cc(C(F)(F)F)c2)cn1 [Nilotinib] (20 µM) is higher in “fold change of Tryptamine concentration” value: 0.946 for the first, 1.06 for the second.

Going from NC[C@@H]1O[C@@H](O[C@H]2[C@H](O)[C@@H](O[C@H]3O[C@H](CO)[C@@H](O)[C@H](N)[C@H]3O)[C@H](N)C[C@@H]2N)[C@@H](O)[C@H](O)[C@H]1O [Kanamycin A sulfate] (20 µM) to CN[C@@H]1[C@H](O)[C@H](NC)[C@H]2O[C@@]3(O)C(=O)C[C@@H](C)O[C@H]3O[C@@H]2[C@H]1O [Spectinomycin dihydrochloride] (20 µM), the “fold change of Tryptamine concentration” value falls from 1.06 to 0.992.

Going from CCOC(=O)c1ccc(C#Cc2ccc3c(c2)C(C)(C)CCS3)nc1 [Tazarotene] (20 µM) to OCCN1CCN(CC/C=C2/c3ccccc3Sc3ccc(C(F)(F)F)cc32)CC1 [Flupentixol dihydrochloride cis-(Z)] (20 µM), the “fold change of Tryptamine concentration” value falls from 1.17 to 1.12.

Going from CCOC(N)=O [Urethane] (20 µM) to CC(=O)N[C@@H](CCC(N)=O)C(=O)O [Acetyl-L-glutamine] (20 µM), the “fold change of Tryptamine concentration” value rises from 0.944 to 0.997.

Compared with C=CCOc1ccc(CC(=O)O)cc1Cl [Alclofenac] (20 µM), O=C1CCc2ccc(OCCCCN3CCN(c4cccc(Cl)c4Cl)CC3)cc2N1 [Aripiprazole] (20 µM) is lower in “fold change of Tryptamine concentration” value: 1.05 for the first, 0.955 for the second.

Compared with CCCC(CCC)C(=O)O[C@H]1C[C@H]2CC[C@@H](C1)[N+]2(C)C [Anisotropine Methylbromide] (20 µM), Cn1c(=O)c2c(ncn2CC2OCCO2)n(C)c1=O [Doxofylline] (20 µM) is lower in “fold change of Tryptamine concentration” value: 1.06 for the first, 1.05 for the second.

First: N#Cc1cc(NC(=O)C(=O)O)c(Cl)c(NC(=O)C(=O)O)c1 [Lodoxamide] (20 µM)
Second: Nc1nc(/C(=C/CC(=O)O)C(=O)N[C@@H]2C(=O)N3C(C(=O)O)=CCS[C@H]23)cs1 [Ceftibuten] (20 µM)
The “fold change of Tryptamine concentration” value of the first is higher: 1.05 for the first, 1.02 for the second.

First: O=P(O)(O)C(Cl)(Cl)P(=O)(O)O [Clodronate disodium] (20 µM)
Second: CC(=O)N(CC(O)CO)c1c(I)c(C(=O)NCC(O)CO)c(I)c(C(=O)NCC(O)CO)c1I (centres undefined) [Iohexol] (20 µM)
The “fold change of Tryptamine concentration” value of the first is lower: 0.973 for the first, 0.975 for the second.

Going from Cc1cc2nc3c(=O)[nH]c(=O)nc-3n(C[C@H](O)[C@H](O)[C@H](O)CO)c2cc1C [Riboflavine] (20 µM) to O=C1c2ccccc2S(=O)(=O)N1CCCCN1CCN(c2ncccn2)CC1 [Ipsapirone] (20 µM), the “fold change of Tryptamine concentration” value rises from 1 to 1.04.

In the case of CCN1CCN(C(=O)N[C@@H](C(=O)N[C@@H]2C(=O)N3[C@@H]2SC(C)(C)[C@@H]3C(=O)O)c2ccccc2)C(=O)C1=O [Piperacillin sodium salt] (20 µM), the “fold change of Tryptamine concentration” value was 0.0439 (active).
For CC1CCc2cc(F)cc3c(=O)c(C(=O)O)cn1c23 (centres undefined) [Flumequine] (20 µM), the “fold change of Tryptamine concentration” value was 0.0425 (active).
With CO/N=C1\CN(c2nc3c(cc2F)c(=O)c(C(=O)O)cn3C2CC2)CC1CN (centres undefined) [Gemifloxacin mesylate] (20 µM) the “fold change of Tryptamine concentration” value was 0.0398 (active).
